{"source": "PubChem BioAssay (NCATS)", "note": "Values without a mark were called inactive. The rule behind the calls is not given here. Potency is the fitted concentration of half-maximal effect."}
{"system": "HIV-1 nucleocapsid protein NCp7 (binding to TG oligonucleotide)", "test": "HIV Nucleocapsid (AID 346);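 note: potency is for inhibitors that block NC binding and lower polarization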", "conditions": "HIV-1 NC / fluorescein-TGTGTGTG probe, fluorescence polarization", "method_in_brief": "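Fluorescence polarization binding of 100 nM HIV-1 NC to 10 nM fluorescein-labelled TG4xF oligonucleotide. Buffer was Hepes pH 7.5 with 250mM NaCl, 1uM ZnCl2, TCEP and 2-mercaptoethanol. Compounds were incubated 1 hr at room temperature before the read.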", "units": {"Potency": "µM"}}
{"molecule": "CS(=O)(=O)N1CCC2(CCN(Cc3ccc(C#N)cc3)CC2)CC1", "Potency": "> 20"}
{"molecule": "COc1cccc(Cn2c(=O)c(C)nc3cnc(OCc4ccccc4)nc32)c1", "Potency": "> 20"}
{"molecule": "Cn1cccc1C(=O)N1CCC2(CC1)CN(Cc1ccc(C#N)cc1)C2", "Potency": "> 20"}
{"molecule": "CN1CCN(c2cc(-c3ccccc3Cl)ncn2)CC1", "Potency": "> 20"}
{"molecule": "COC(=O)N1CCC[C@@]2(CCN(C(=O)Nc3ccccc3)C2)C1", "Potency": "> 20"}
{"molecule": "COc1cccc(Nc2ncc3nc(-c4ccc(Cl)cc4)c(=O)n(C[C@H]4CCCO4)c3n2)c1", "Potency": "> 20"}
{"molecule": "COC(=O)N1CCC2(CC1)CCN(c1cccc(-c3ccccc3)c1)CC2", "Potency": "> 20"}
{"molecule": "CN(C)Cc1ccccc1-c1nccc(Nc2ccc(F)cc2)n1", "Potency": "> 20"}
{"molecule": "Cc1noc(C)c1-c1nc(N(C)Cc2ccco2)c2ccccc2n1", "Potency": "> 20"}
{"molecule": "O=c1c(-c2cccc(Cl)c2)nc2cncnc2n1Cc1ccc(F)cc1", "Potency": "> 20"}
{"molecule": "Cn1cccc1C(=O)N1CCC[C@@]2(CCN(C(c3ccccc3)c3ccccc3)C2)C1", "Potency": "> 20"}
{"molecule": "CC(C)CN1CCC2(CC1)CCN(C(=O)c1csnn1)CC2", "Potency": "> 20"}
{"molecule": "COCCn1c(=O)c(CCc2ccccc2)nc2cnc(Nc3ccccc3)nc21", "Potency": "> 20"}
{"molecule": "COCC(=O)N1CCC2(CC1)CN(c1ccncc1)C2", "Potency": "> 20"}
{"molecule": "O=C(Nc1ccccc1)N1CCC2(CC1)CCN(C(=O)c1csnn1)CC2", "Potency": "> 20"}
{"molecule": "COc1cccc(Nc2ncc3nc(-c4cc(F)cc(F)c4)c(=O)n(C[C@H]4CCCO4)c3n2)c1", "Potency": "> 20"}
{"molecule": "O=C(c1cccc(F)c1)N1CCC2(CCCN(C(c3ccccc3)c3ccccc3)C2)CC1", "Potency": "> 20"}
{"molecule": "COCC(=O)N1CCC[C@@]2(CCN(C(=O)Nc3cccc(F)c3)C2)C1", "Potency": "> 20"}
{"molecule": "CN(C)Cc1ccccc1-c1nc(N(C)C)c2ccccc2n1", "Potency": "> 20"}
{"molecule": "COc1ccc(-c2nc3cnc(N4CCOCC4)nc3n(Cc3cccc(OC)c3)c2=O)cc1", "Potency": "> 20"}
{"molecule": "COc1ccccc1CNc1cc(-c2ccccc2CN(C)C)ncn1", "Potency": "> 20"}
{"molecule": "COc1ccc(C(=O)N2CCC[C@@]3(CCN(c4ncccn4)C3)C2)cc1", "Potency": "> 20"}
{"molecule": "COc1ccc(Oc2ncc3nc(CCc4ccccc4)c(=O)n(C)c3n2)cc1", "Potency": "> 20"}
{"molecule": "CC(=O)N1CCC[C@@]2(CCN(Cc3ccc(C#N)cc3)C2)C1", "Potency": "> 20"}
{"molecule": "COc1ccc(Oc2ncc3nc(-c4cc(F)cc(F)c4)c(=O)n(C4CC4)c3n2)cc1", "Potency": "> 20"}
{"molecule": "Cc1cnc(CNc2nc(-c3ccccc3C)nc3ccccc23)cn1", "Potency": "> 20"}
{"molecule": "COC(=O)N1CCC2(CC1)CN(c1ccncc1)C2", "Potency": "> 20"}
{"molecule": "Cc1cnc(CNc2ccnc(-c3ccc(N(C)C)cc3)n2)cn1", "Potency": "> 20"}
{"molecule": "Cc1noc(C)c1C(=O)N1CCC[C@@]2(CCN(C(=O)Nc3ccccc3)C2)C1", "Potency": "> 20"}
{"molecule": "Cc1nc2cnc(OCc3ccccc3)nc2n(CCc2ccccc2)c1=O", "Potency": "> 20"}
{"molecule": "CN1CCN(c2ncc3nc(-c4ccccc4)c(=O)n(Cc4cccs4)c3n2)CC1", "Potency": "> 20"}
{"molecule": "CS(=O)(=O)N1CCC[C@@]2(CCN(Cc3ccc(C#N)cc3)C2)C1", "Potency": "> 20"}
{"molecule": "Cc1noc(C)c1-c1cncnc1N1CCN(C)CC1", "Potency": "> 20"}
{"molecule": "Cn1c(=O)c(-c2ccccc2)nc2cnc(N3CCOCC3)nc21", "Potency": "> 20"}
{"molecule": "N#CCCn1c(=O)c(CCc2ccccc2)nc2cnc(Nc3ccccc3)nc21", "Potency": "> 4"}
{"molecule": "O=C(c1cc(C(F)(F)F)cc(C(F)(F)F)c1)N1CCC2(CCCN(Cc3ccccc3)C2)CC1", "Potency": "> 20"}
{"molecule": "Cc1cccc(CNc2cc(-c3ccoc3)ncn2)c1", "Potency": "> 20"}
{"molecule": "COC(=O)N1CCC2(CCCN(C(=O)Nc3ccccc3)C2)CC1", "Potency": "> 20"}
{"molecule": "COc1ccc2[nH]cc(CCNc3ncncc3-c3ccccc3Cl)c2c1", "Potency": "> 20"}
